Among the test systems are SR leukemia; RPMI-8226 leukemia; OVCAR-8 ovarian; OVCAR-5 ovarian; OVCAR-4 ovarian; SK-OV-3 ovarian; IGROV1 ovarian; OVCAR-3 ovarian; HS 578T breast; NCI/ADR-RES ovarian; BT-549 breast; MDA-MB-435 melanoma; SW-620 colon; MCF7 breast; HCT-116 colon; HCC-2998 colon; KM12 colon; T-47D breast.
What all share (test): NCI-60 one-dose screen, 48 h (100 = growth as untreated, 0 = no growth, -100 = all killed)
Holding throughout (settings): 10 µM unless noted

The structures appear in SMILES notation. Values joined by “and” are separate entries in the source; they are usually repeats but may differ in a detail not shown here. Identical values can stand only once. About 83,000 compounds went through this panel and 20% of them were active in at least one assay; those are over-represented in the sample as a whole.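 The endpoint reported here, percent growth, reads 100 for growth as untreated, 0 for no net growth and -100 for all cells dead.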 Active and inactive are the calls of the source. The calls were made as follows: active = growth percent below 10; inactive = the rest.

Take `N=C1/C(=C2\NC3C=CC=CC3S2)C(c2ccc(Cl)cc2)C2C(=O)N(c3ccccc3)C(=S)N12` (stereo not given): the growth was 105% (inactive) with SR leukemia; 103% (inactive) in the assay with RPMI-8226 leukemia; 99.1% (inactive) in the assay on OVCAR-8 ovarian; 106% (inactive) in the assay with OVCAR-5 ovarian; 101% (inactive) in the assay with OVCAR-4 ovarian; 105% (inactive) with SK-OV-3 ovarian. Besides, the growth in the assay with IGROV1 ovarian was 92.8% (inactive); with OVCAR-3 ovarian, 106% (inactive); in the assay on HS 578T breast, 99.2% (inactive); in the assay on NCI/ADR-RES ovarian, 95.8% (inactive); with BT-549 breast it was 95.4% (inactive); with MDA-MB-435 melanoma, 108% (inactive). Further, the growth in the assay on SW-620 colon is 104% (inactive); in the assay on MCF7 breast, 94.1% (inactive); in the assay with HCT-116 colon, 101% (inactive); in the assay on HCC-2998 colon it was 99.1% (inactive); in the assay with KM12 colon, 108% (inactive).
`COc1ccc(/C(C)=C(\c2ccc(OCCN3CCOCC3)cc2)c2ccc(OC(=O)C3CCCCC3)cc2)cc1`: the growth with SR leukemia was 112% (inactive); in the assay with RPMI-8226 leukemia it was 97.9% (inactive); in the assay on OVCAR-8 ovarian, 105% (inactive); in the assay with OVCAR-5 ovarian, 98.4% (inactive); with OVCAR-4 ovarian it was 111% (inactive); in the assay with SK-OV-3 ovarian, 101% (inactive). Moreover, the growth in the assay with IGROV1 ovarian is 102% (inactive); with OVCAR-3 ovarian it was 97.5% (inactive); with HS 578T breast it was 110% (inactive); in the assay on T-47D breast it was 77.9% (inactive); in the assay with BT-549 breast it was 112% (inactive); in the assay on MDA-MB-435 melanoma, 105% (inactive). For the same compound, the growth in the assay on SW-620 colon was 102% (inactive); with MCF7 breast, 75.4% (inactive); in the assay with HCT-116 colon, 105% (inactive); in the assay with HCC-2998 colon, 107% (inactive); in the assay on KM12 colon, 98.1% (inactive).
On to `COc1cc(CO)cc2cc3ccccc3nc12`, for which the growth in the assay on SR leukemia was 96% (inactive); in the assay with RPMI-8226 leukemia, 101% (inactive); with OVCAR-8 ovarian it was 101% (inactive); in the assay with OVCAR-5 ovarian it was 106% (inactive); in the assay with OVCAR-4 ovarian, 107% (inactive); with SK-OV-3 ovarian, 109% (inactive). For the same compound, the growth in the assay on IGROV1 ovarian was 106% (inactive); with OVCAR-3 ovarian, 110% (inactive); in the assay on HS 578T breast, 108% (inactive); in the assay on T-47D breast, 101% (inactive); in the assay on BT-549 breast, 102% (inactive); in the assay with MDA-MB-435 melanoma, 104% (inactive). Moreover, the growth in the assay on SW-620 colon is 102% (inactive); in the assay on MCF7 breast, 79.9% (inactive); in the assay with HCT-116 colon, 98.5% (inactive); in the assay with HCC-2998 colon it was 106% (inactive); in the assay on KM12 colon, 102% (inactive).
For the compound `Nc1nc(N)c2c(n1)NC(c1ccc(Cl)cc1)CC(c1cccc(Nc3ccncc3)c1)=N2` (stereo not given), the growth was 8.66% (active) in the assay with SR leukemia; 55.9% (inactive) with RPMI-8226 leukemia; 39% (inactive) with OVCAR-8 ovarian; 90.4% (inactive) in the assay with OVCAR-5 ovarian; 73.8% (inactive) in the assay with OVCAR-4 ovarian; 84.2% (inactive) with SK-OV-3 ovarian. Also, the growth with IGROV1 ovarian is 41.6% (inactive); in the assay with OVCAR-3 ovarian, 82.3% (inactive); in the assay with HS 578T breast it was 77.9% (inactive); in the assay on T-47D breast it was 77.6% (inactive); in the assay on BT-549 breast, 110% (inactive); in the assay on MDA-MB-435 melanoma it was 42.7% (inactive). In addition, the growth was 30% (inactive) in the assay with SW-620 colon; 49.4% (inactive) in the assay on MCF7 breast; 21.9% (inactive) in the assay with HCT-116 colon; 72.1% (inactive) in the assay on HCC-2998 colon; 63.7% (inactive) in the assay with KM12 colon.
With `Cc1ccc(-c2nc(SCC(=O)c3ccc(C#N)cc3)[nH]c(=O)c2C#N)cc1`, the growth in the assay on SR leukemia was -40.6% (active); with RPMI-8226 leukemia it was 123% (inactive); in the assay with OVCAR-8 ovarian it was 96.3% (inactive); in the assay with OVCAR-5 ovarian, 94.8% (inactive); with OVCAR-4 ovarian, 94.5% (inactive); in the assay with SK-OV-3 ovarian it was 82.4% (inactive). The growth was 99.9% (inactive) with IGROV1 ovarian; 97.9% (inactive) in the assay with OVCAR-3 ovarian; 113% (inactive) with HS 578T breast; 100% (inactive) in the assay on T-47D breast; 101% (inactive) in the assay with BT-549 breast; 106% (inactive) with MDA-MB-435 melanoma. Further, the growth is 112% (inactive) with SW-620 colon, 96.5% (inactive) in the assay on MCF7 breast, 88.9% (inactive) in the assay on HCT-116 colon and 107% (inactive) in the assay with HCC-2998 colon.
For the compound `COc1c(O)c(O)cc2c3c(oc12)CC(c1ccc2c(c1)OCO2)CC3=O` (stereo not given), the growth in the assay with SR leukemia is 45.2% (inactive); in the assay with RPMI-8226 leukemia, 62.5% (inactive); in the assay on OVCAR-8 ovarian, 63% (inactive); in the assay on OVCAR-5 ovarian it was 116% (inactive); with OVCAR-4 ovarian, 80.5% (inactive); in the assay on SK-OV-3 ovarian, 90.1% (inactive). Besides, the growth is 54.5% (inactive) in the assay with IGROV1 ovarian; 63.8% (inactive) in the assay on OVCAR-3 ovarian; 93.8% (inactive) in the assay on HS 578T breast; 43.8% (inactive) with T-47D breast; 56.2% (inactive) with BT-549 breast; 39.8% (inactive) in the assay with MDA-MB-435 melanoma. Moreover, the growth in the assay with SW-620 colon was 38.7% (inactive); in the assay with MCF7 breast, 35.5% (inactive); in the assay with HCT-116 colon, 32.1% (inactive); in the assay on HCC-2998 colon, 92.9% (inactive); with KM12 colon, 66% (inactive).
As to `COc1ccc(C(=O)c2ccc(OC)c(OC)c2OC)cc1`, the growth in the assay on SR leukemia is 43.5% (inactive) and 8.36% (active); in the assay with RPMI-8226 leukemia, 35.3% (inactive) and 27.4% (inactive); in the assay with OVCAR-8 ovarian, 41.8% (inactive) and 47.4% (inactive); in the assay on OVCAR-5 ovarian, 83.1% (inactive) and 49.9% (inactive); in the assay with OVCAR-4 ovarian, 82.8% (inactive) and 42.8% (inactive); with SK-OV-3 ovarian, 18% (inactive) and 3.38% (active). Also, the growth in the assay on IGROV1 ovarian is 25.7% (inactive) and 11.9% (inactive); in the assay on OVCAR-3 ovarian, -22.8% (active) and -39.4% (active); in the assay with HS 578T breast it was -9.55% (active) and -14.2% (active); in the assay on T-47D breast, 44.5% (inactive) and 36.2% (inactive); with BT-549 breast, 71.9% (inactive) and 50% (inactive); with MDA-MB-435 melanoma, -14.6% (active) and -29.5% (active). For the same compound, the growth in the assay on SW-620 colon is 15.6% (inactive) and 11.8% (inactive); with MCF7 breast it was 25.4% (inactive) and 16.5% (inactive); in the assay on HCT-116 colon, 30.5% (inactive) and 26.3% (inactive); with HCC-2998 colon, 57.3% (inactive) and 45.6% (inactive); with KM12 colon, 29.5% (inactive) and 24.7% (inactive).
With `COCCOc1cc2ncnc(N3CCN(S(=O)(=O)c4ccccc4Cl)CC3)c2cc1OCCOC`, the growth in the assay with SR leukemia is 22% (inactive); with RPMI-8226 leukemia it was 82.5% (inactive); with OVCAR-8 ovarian it was 93.9% (inactive); in the assay on OVCAR-5 ovarian, 102% (inactive); with OVCAR-4 ovarian, 102% (inactive); in the assay with SK-OV-3 ovarian, 104% (inactive). The growth in the assay on IGROV1 ovarian is 89.7% (inactive); with OVCAR-3 ovarian, 91.5% (inactive); in the assay with HS 578T breast it was 93.5% (inactive); in the assay on NCI/ADR-RES ovarian it was 66.9% (inactive); in the assay with BT-549 breast, 89.5% (inactive); with MDA-MB-435 melanoma it was 10.5% (inactive). Also, the growth in the assay on SW-620 colon was 79.9% (inactive); with MCF7 breast, 49.3% (inactive); with HCT-116 colon, 89.7% (inactive); in the assay with HCC-2998 colon, 79.6% (inactive); in the assay on KM12 colon, 69.7% (inactive).

These data come from PubChem BioAssay (NCI).
